Experimental findings from PubChem BioAssay (NCATS) are described below.

Inconclusive results are not listed. Active and inactive are the calls of the source. Calls come from the whole dose curve; as a rule, active = well fitted inhibition curve with a large enough effect; inconclusive = small, poorly fitted or top-dose-only effect; inactive = flat fitted curve, though single readings scatter.
% is set by controls: 0 for no effect and ±100 for the full control effect.

Ubiquitin carboxyl-terminal hydrolase 1 (Homo sapiens), sequence (O94782 whole entry, looked up): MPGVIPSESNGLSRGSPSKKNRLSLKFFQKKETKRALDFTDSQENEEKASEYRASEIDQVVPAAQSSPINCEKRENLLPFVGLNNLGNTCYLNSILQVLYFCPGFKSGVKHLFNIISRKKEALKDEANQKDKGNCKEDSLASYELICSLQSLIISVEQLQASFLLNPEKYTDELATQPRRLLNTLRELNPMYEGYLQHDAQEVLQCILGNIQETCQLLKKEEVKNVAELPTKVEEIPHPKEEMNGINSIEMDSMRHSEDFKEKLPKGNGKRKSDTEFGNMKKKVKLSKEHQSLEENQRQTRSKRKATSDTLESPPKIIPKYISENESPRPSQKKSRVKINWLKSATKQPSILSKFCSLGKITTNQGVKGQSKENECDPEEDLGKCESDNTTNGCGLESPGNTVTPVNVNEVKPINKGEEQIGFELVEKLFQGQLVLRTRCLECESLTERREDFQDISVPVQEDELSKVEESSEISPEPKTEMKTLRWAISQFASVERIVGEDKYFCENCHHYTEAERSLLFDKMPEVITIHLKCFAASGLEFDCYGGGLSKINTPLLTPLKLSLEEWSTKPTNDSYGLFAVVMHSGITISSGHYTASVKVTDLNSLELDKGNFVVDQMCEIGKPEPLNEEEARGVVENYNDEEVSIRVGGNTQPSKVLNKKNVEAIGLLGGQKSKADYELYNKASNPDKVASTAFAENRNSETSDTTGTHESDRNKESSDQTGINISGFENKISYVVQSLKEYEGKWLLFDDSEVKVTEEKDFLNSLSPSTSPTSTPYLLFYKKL

The test addresses Ubiquitin carboxyl-terminal hydrolase 1 (Homo sapiens) (UniProt O94782). Put plainly: Inhibitors of USP1/UAF1: Pilot qHTS (AID 504865).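 Note: rhodamine fluorescence freed from ubiquitin-rhodamine substrate followed over time; top concentration of the series differs between compounds; nearly all actives have a fitted effect of over 35% in size.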 As to conditions: purified USP1/UAF1, Ub-rhodamine cleavage fluorescence; series mostly up to 114 µM; activity change, negative = inhibition: at the top concentration. A digest of the protocol: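 In 50mM HEPES pH 7.8 containing 0.5mM EDTA, 1mM TCEP, 0.1 mg/ml BSA and 0.01% Tween-20, 1nM USP1/UAF1 is exposed to compound for 15 min, then Ub-Rho (150nM final) is added and fluorescence is read over time.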
Consider `CC[N+](CC)(CC)CCOc1cccc(OCC[N+](CC)(CC)CC)c1OCC[N+](CC)(CC)CC`, for which the Potency result is “inactive”.
Consider `COP(=S)(OC)Oc1ccc(S(=O)(=O)N(C)C)cc1`, for which the “activity change, negative = inhibition” value was -5.16% (inactive).
Still for that read-out and setting: the value for `COC1CC(=C(c2cccs2)c2cccs2)C[N+](C)(C)C1` (stereo unspecified) was -7.07% (inactive).
The same measure, in the same setting: the value for `CC(C)C[C@H]1C(=O)N2CCC[C@H]2[C@]2(O)O[C@](NC(=O)[C@@H]3C=C4c5cccc6[nH]c(Br)c(c56)C[C@H]4N(C)C3)(C(C)C)C(=O)N12` was -5.67% (inactive).
On the same count and under the same terms, for `CCCCCCC(=O)CCCCCC/C=C/C[C@@H](O)[C@H](O)[C@@](N)(CO)C(=O)O` the value was 0.843% (inactive).
For the compound `Cc1cc(=O)n(-c2ccccc2)n1C`, the Potency result was “inactive”.
Take `O=C1Nc2ccc(Cl)cc2C(c2ccccc2Cl)=NC1O` (stereo unspecified): the “activity change, negative = inhibition” value was -9.43% (inactive).
Still for that read-out and setting: the value for `CC(=O)N1CCN(c2ccc(OC[C@H]3CO[C@](Cn4ccnc4)(c4ccc(Cl)cc4Cl)O3)cc2)CC1` was -13.8% (inactive).
Still for that read-out and setting: the value for `CN1C(=O)CC(=O)N(c2ccccc2)c2cc(Cl)ccc21` was -5.99% (inactive).
As for `CCC1(CC)C(=O)C=CNC1=O`, the Potency entry was “inactive”.
Regarding `CCC1(c2ccccc2)C(=O)N(COC)C(=O)N(COC)C1=O`, the “activity change, negative = inhibition” value is -2.67% (inactive).
